Screening results as filed in PubChem BioAssay.
This is a sample that favours compounds with a hit; in the whole collection about 2.7% have one here.
PP5 primary: blocks human protein phosphatase 5 activity. P53041. 320,000 compounds, 0.18% hits. purified PP5c, OMFP substrate fluorescence. inhibition, % at 6.7 µM;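 active = inhibition above the campaign's mean inhibition across all tested compounds plus 3 SD, cut at about 9.5% in these data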;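 note: 0% = DMSO only and 100% = 100 µM cantharidin control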
Target sequence (P53041 whole entry, looked up): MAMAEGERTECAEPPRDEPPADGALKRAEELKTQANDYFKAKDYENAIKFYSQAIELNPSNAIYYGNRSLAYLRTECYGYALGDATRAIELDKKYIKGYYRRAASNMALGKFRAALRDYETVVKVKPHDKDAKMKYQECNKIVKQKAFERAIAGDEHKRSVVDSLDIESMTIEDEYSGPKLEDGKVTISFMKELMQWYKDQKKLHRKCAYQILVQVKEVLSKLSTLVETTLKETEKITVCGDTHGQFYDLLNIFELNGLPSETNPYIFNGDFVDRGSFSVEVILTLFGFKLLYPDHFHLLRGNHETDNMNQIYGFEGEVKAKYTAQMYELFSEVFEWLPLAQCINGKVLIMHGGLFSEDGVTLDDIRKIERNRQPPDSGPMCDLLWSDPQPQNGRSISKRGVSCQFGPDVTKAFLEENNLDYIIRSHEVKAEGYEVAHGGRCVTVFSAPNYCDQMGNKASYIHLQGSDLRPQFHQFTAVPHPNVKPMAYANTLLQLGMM
ANO1 block: inhibitors of mouse TMEM16A calcium-activated chloride channel; Q8BHY3; HEK293 TMEM16A/YFP iodide influx fluorescence, ionomycin; normalized B-score (activity score, 25-100; higher = stronger inhibition) at 10 µM; 310,000 compounds, 1.2% hits;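 active = ratio plate-corrected score three or more library SD toward inhibition, starting fluorescence score within five deviations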;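 note: score derived from kinetic fluorescence span divided by baseline fluorescence per well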
FID counter: displaces DNA intercalator in HCV helicase counter-screen | DNA fluorescent intercalator displacement, fluorescence | inhibition, % at 7.9 µM | 290,000 compounds, 0.17% hits | AID 1845; in the data active = inhibition above about 37%;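 note: 0% = vehicle and 100% = reference compound; higher means more ethidium bromide displaced from hairpin DNA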
TMEM16A act: mouse TMEM16A channel activation, primary screen | Q8BHY3 | HEK293 TMEM16A/YFP-H148Q/I152L, iodide quench fluorescence; active compounds read low | B-score at 10 µM | 340,000 compounds, 0.3% hits;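 active = fluorescence-ratio B-score plate-corrected deviation score at least 3 library SD below zero, with starting fluorescence score within 5 deviations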;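 note: channel opened by trigger with iodide after compound preincubation; score built on the fluorescence ratio of max minus min over baseline; more negative score means more quench and so TMEM16A activation or potentiation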
PREPL inh: inhibits the human prolyl oligopeptidase-like enzyme. 320,000 compounds, 0.68% hits. recombinant PREPL, fluorescence polarization activity-based probe. Q4J6C6. AID 2751. inhibition, % at 5.96 µM; in the data active = inhibition above about 43%;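 note: 0% = enzyme with DMSO and 100% = wells lacking enzyme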
PP1 counter: counter-screen for PP5 inhibitors: inhibitors of human PP1-alpha | purified PP1alpha, OMFP fluorescence | P62136 | inhibition, % at 6.7 µM | 320,000 compounds, 0.9% hits;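 active = inhibition above the mean inhibition of all tested compounds plus 3 SD, computed separately for each screening campaign, cut at about 15% in these data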
TMEM16A reconf: TMEM16A (mouse) chloride channel inhibition, re-confirmation; shares compounds with ANO1 block; HEK293 TMEM16A/YFP-H148Q, iodide quench fluorescence; ionomycin added to raise cell calcium; inhibition, % at 10 µM; 2,300 compounds, 39% hits;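 active = mean duplicate percent inhibition, scaled so buffer wells are 0 and the reference blocker 100, over three buffer SD above buffer mean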
TMEM16A Ca cntr: counter-screen for TMEM16A inhibitors: effect on calcium mobilization. shares compounds with ANO1 block. TMEM16A/YFP HEK293, Fluo4 calcium mobilization. calcium response (% of ionomycin), % at 10 µM. 2,300 compounds, 2% hits. AID 652231;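 active = duplicate-averaged calcium signal over 20% of the ionomycin maximum, relative to buffer baseline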;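 note: each well's signal is peak minus trough fluorescence divided by its pre-addition baseline; 0% = buffer wells and 100% = ionomycin wells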
Parental YFP cnt: counter-screen for TMEM16A inhibitors: effect in parental YFP-HEK293 cells. shares compounds with ANO1 block. iodide YFP quench, ionomycin. YFP ratio F(max-min)/F0 at 10 µM. 2,300 tested, under 10 active;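 active = yellow fluorescent protein signal ratio exceeding the buffer control mean by over 5 SD of those controls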;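 note: ratio is mean of duplicate wells from kinetic YFP trace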
ClC-1 rat inh: blocks the rat ClC-1 voltage-dependent chloride channel. AID 652236. ratio percent, % at 10 µM. shares compounds with ANO1 block. 2,300 tested, under 10 active. CHO ClC-1-YFP, iodide influx fluorescence quench; iodide control reads 0, buffer control 100;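 active = duplicate-mean ratio percent above the mean of iodide-only control wells, which defines zero, plus 5 of their SD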;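 note: higher percent means stronger block of ClC-1 iodide influx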
* = called active by the depositor; i = inactive; x = no result shown.

SMILES	PP5 primary	ANO1 block	FID counter	TMEM16A act	PREPL inh	PP1 counter	TMEM16A reconf	TMEM16A Ca cntr	Parental YFP cnt	ClC-1 rat inh
Oc1cc(Cl)ccc1Oc1ccc(Cl)cc1Cl	6.8	100*	x	i	-3.1	1.1	69.5%*	i	-0.956	-19.0
CN(C)c1ccc(/C=C/C=C/c2sc3ccccc3[n+]2C)cc1	-1.9	i	8.5	i	13.3	-5.9	x	x	x	x
CC(C)OC(=O)c1c(N)n(CC2CCCO2)c2nc3ccccc3nc12 (stereo unspecified)	1.1	i	-14.8	i	-4.3	3.9	x	x	x	x
CC[n+]1c(/C=C/C=C/c2ccc(N(C)C)cc2)sc2ccccc21	3.4	25*	2.7	i	9.5	2.0	40.0%*	i	-0.925	-1.0
Cc1[nH]c2ccccc2c1CN1CCCCC1	x	x	x	i	x	x	x	x	x	x
COCCCNP1(=O)OCC(C)([N+](=O)[O-])CO1 (stereo unspecified)	x	x	x	i	x	x	x	x	x	x
O=C(CCC(=O)N1C[C@H]2C[C@@H](C1)c1cccc(=O)n1C2)NCc1ccc(F)cc1	1.0	x	x	i	4.0	-4.2	x	x	x	x
CCC(=NCCOc1ccc(Cl)cc1)c1c(O)n(C)c(=O)n(C)c1=O	3.7	i	-18.7	i	39.5	0.2	x	x	x	x
CCCc1cc(=O)oc2cc(OCC(=O)N3CCC(C(=O)O)(c4ccccc4)CC3)ccc12	-0.5	i	-23.5	i	3.0	-0.2	x	x	x	x
Nc1c(C(=O)OC2CCCCC2)c2nc3ccccc3nc2n1CC1CCCO1 (stereo unspecified)	5.8	100*	-19.7	i	7.9	3.5	i	i	-1.13	-4.0
O=C(c1ccc(C(F)(F)F)cc1)C1CCCN(Cc2ccncc2)C1 (stereo unspecified)	2.1	25*	-8.3	i	-3.8	-5.8	i	i	-1.08	-10.5
CCOc1ccc(-n2c(O)c(C=Nc3ccc(N(CC)CC)cc3)c(=O)[nH]c2=O)cc1	2.1	i	-0.4	i	23.0	-2.8	28.0%*	i	-0.675	-10.5
CCOc1ccc(-n2c(O)c(C=Nc3ccc(NC(C)=O)cc3)c(=O)[nH]c2=O)cc1	0.9	i	-19.1	i	-4.4	-0.5	x	x	x	x
CC(=O)c1cn(Cc2ccccc2C#N)c2ccccc12	-0.7	25*	2.8	i	-12.6	1.9	i	i	-0.98	-20.0
CC(C)(C)NC(=S)/N=C(\N)N[N+](=O)[O-]	-1.7	i	-2.0	i	-2.5	-1.8	x	x	x	x
Cc1ccc(N(C)C(=O)Oc2ccc(C(=O)c3ccc(Cl)cc3)cc2)cc1	1.2	25*	-1.4	i	13.9	-1.1	i	i	-1.09	-3.5
CCC1=Nc2cc(C(=O)N3CCC4(CC3)OCCO4)ccc2Sc2ccc(Br)cc21	4.4	100*	-70.3	i	8.6	1.6	i	i	-0.984	-8.0
CN1C(=O)C(=Cc2c(OCc3cnc(Cl)s3)ccc3ccccc23)C(=O)N(C)C1=O	2.1	i	-3.2	i	-5.6	0.2	i	i	-1.17	1.0
CCC1(CCO)C(=O)NC(=S)NC1=O	x	x	x	i	x	x	x	x	x	x
CCC(=NCCc1c[nH]c2ccccc12)c1c(O)n(C)c(=O)n(C)c1=O	4.8	100*	-11.3	i	14.0	-13.4	19.0%*	i	-0.974	-26.0
Cc1[nH]c2ccc(OC(F)(F)F)cc2c1CCNCc1cccc([N+](=O)[O-])c1	5.6	25*	20.2	i	23.0	8.0	i	i	-1.06	-7.5
Cc1cc(N=Nc2ccccc2C)ccc1N	3.2	i	x	i	8.7	-0.2	x	x	x	x
CC1=NNC(=O)C1Br (stereo unspecified)	x	x	x	i	x	x	x	x	x	x
CCc1ccc2nc(N3CCC(C(=O)N4CCC5(CC4)OCCO5)CC3)sc2c1	0.3	100*	-44.6	i	11.6	-0.3	i	21.0%*	-1.06	6.0
COc1ccc(/C=C/C=C2C(=O)NC(=S)NC2=O)cc1	x	x	x	i	x	x	x	x	x	x
SMILES	PP5 primary	ANO1 block	FID counter	TMEM16A act	PREPL inh	PP1 counter	TMEM16A reconf	TMEM16A Ca cntr	Parental YFP cnt	ClC-1 rat inh
CCOC(=O)C(O)(c1ccc(NC(=S)NC(=O)c2ccc(Cl)cc2Cl)c(C)c1)C(F)(F)F (stereo unspecified)	5.3	25*	-19.8	i	1.2	1.7	53.5%*	i	-0.823	-5.5
CN(C)[C@@H]1C(=O)C(C(N)=O)=C(O)[C@@]2(O)C(=O)C3=C(O)c4c(O)cccc4[C@@](C)(O)C3C[C@@H]12 (stereo partly specified)	0.4	i	x	i	-14.9	3.8	x	x	x	x
CCN(CC)c1ccc(N=Cc2c(O)n(-c3ccccc3)c(=O)[nH]c2=O)cc1	-1.3	i	-15.9	i	16.2	-3.3	i	i	-0.926	-13.0
Oc1c(Cl)c(Cl)c(Cl)c(Cl)c1Cl	1.3	100*	x	i	1.7	6.0	17.0%*	i	-0.748	-20.0
C=CCCC1(C(C)C)C(=O)NC(=S)NC1=O	x	x	x	i	x	x	x	x	x	x
O=c1[nH]c(=S)n(CCC2=CCCCC2)c(O)c1C=NC1CCN(Cc2ccccc2)CC1	3.6	100*	-3.3	i	-0.6	-3.1	i	i	-1.24	-15.5
Cc1ccc2nc(N3CCC(C(=O)N4CCC5(CC4)OCCO5)CC3)sc2c1	2.3	i	-24.1	i	15.2	3.2	x	x	x	x
